Assay results reported in the supplement of paper PMC11732987, “Enantioselective OTUD7B fragment discovery through chemoproteomics screening and high-throughput optimisation” (Communications Chemistry, 2025).

Columns and labels:
Test in all cases: log2 ratio of Biotin-Ahx-Ub-VS probe labelling (fragment/DMSO); higher = less target engagement (more negative = stronger competition), active = hit call of the paper (q ≤ 0.05, log2 ratio ≤ -1)
Details in all cases: compound concentration: 200 uM; treatment time: 3 h
[1] = target: T1, ALG13 (UniProt Q9NP73)
T1 sequence (whole entry): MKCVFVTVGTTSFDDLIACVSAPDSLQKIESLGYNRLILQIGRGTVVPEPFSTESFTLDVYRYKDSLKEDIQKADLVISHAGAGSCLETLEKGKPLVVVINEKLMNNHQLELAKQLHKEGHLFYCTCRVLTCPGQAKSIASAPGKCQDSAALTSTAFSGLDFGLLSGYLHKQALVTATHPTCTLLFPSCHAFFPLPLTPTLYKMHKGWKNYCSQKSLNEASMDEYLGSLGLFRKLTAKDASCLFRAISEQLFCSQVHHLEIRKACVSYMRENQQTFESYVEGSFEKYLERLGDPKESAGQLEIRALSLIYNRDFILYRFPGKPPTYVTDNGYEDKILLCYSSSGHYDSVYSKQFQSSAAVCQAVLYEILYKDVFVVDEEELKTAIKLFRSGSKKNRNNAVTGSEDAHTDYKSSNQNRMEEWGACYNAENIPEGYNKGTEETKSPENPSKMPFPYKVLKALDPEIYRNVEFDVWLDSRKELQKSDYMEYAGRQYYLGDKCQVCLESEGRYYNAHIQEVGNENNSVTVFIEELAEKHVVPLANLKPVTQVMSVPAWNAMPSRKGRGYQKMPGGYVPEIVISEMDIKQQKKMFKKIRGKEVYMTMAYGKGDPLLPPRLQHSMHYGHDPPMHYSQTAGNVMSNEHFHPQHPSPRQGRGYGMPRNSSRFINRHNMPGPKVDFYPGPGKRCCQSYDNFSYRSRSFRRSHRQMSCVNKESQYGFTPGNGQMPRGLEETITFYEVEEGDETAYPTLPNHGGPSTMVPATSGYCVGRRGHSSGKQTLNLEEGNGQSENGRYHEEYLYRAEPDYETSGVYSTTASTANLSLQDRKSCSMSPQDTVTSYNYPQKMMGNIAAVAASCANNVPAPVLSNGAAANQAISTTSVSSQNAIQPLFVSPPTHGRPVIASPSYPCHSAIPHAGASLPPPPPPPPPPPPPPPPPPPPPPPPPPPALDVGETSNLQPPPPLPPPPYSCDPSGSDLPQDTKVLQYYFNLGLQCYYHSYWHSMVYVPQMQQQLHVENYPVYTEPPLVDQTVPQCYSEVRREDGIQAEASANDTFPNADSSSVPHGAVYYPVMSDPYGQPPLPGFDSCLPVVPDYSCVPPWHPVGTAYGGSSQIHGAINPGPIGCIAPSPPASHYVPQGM
Outline: (§1)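 Average log2 ratios of fragment over vehicle were obtained by unpaired t-test from global-median-normalised Spectronaut label-free quantities. Proteins with ≥2 unique peptides were included. HEK293T lysate (495 µg per sample) was treated in triplicate with fragment at 200 µM or vehicle for 3 h, then with Biotin-Ahx-Ub-VS at 0.5 µM final for 1 h, and labelled DUBs were NeutrAvidin-enriched and run by diaPASEF LC-MS/MS.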

[2] = target: ATXN3 (UniProt P54252)
ATXN3, sequence (P54252 whole entry): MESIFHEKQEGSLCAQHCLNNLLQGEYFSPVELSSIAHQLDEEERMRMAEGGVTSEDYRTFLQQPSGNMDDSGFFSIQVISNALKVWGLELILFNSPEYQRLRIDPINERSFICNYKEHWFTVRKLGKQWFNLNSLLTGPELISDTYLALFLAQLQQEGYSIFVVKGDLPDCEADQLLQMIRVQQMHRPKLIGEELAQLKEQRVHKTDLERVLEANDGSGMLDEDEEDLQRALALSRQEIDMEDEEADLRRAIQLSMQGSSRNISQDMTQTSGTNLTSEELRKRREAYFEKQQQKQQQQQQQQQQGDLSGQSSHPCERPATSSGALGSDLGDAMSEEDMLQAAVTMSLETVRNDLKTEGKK
Outline: as §1

[3] = target: T2, BAP1 (UniProt Q92560)
T2 sequence (whole entry): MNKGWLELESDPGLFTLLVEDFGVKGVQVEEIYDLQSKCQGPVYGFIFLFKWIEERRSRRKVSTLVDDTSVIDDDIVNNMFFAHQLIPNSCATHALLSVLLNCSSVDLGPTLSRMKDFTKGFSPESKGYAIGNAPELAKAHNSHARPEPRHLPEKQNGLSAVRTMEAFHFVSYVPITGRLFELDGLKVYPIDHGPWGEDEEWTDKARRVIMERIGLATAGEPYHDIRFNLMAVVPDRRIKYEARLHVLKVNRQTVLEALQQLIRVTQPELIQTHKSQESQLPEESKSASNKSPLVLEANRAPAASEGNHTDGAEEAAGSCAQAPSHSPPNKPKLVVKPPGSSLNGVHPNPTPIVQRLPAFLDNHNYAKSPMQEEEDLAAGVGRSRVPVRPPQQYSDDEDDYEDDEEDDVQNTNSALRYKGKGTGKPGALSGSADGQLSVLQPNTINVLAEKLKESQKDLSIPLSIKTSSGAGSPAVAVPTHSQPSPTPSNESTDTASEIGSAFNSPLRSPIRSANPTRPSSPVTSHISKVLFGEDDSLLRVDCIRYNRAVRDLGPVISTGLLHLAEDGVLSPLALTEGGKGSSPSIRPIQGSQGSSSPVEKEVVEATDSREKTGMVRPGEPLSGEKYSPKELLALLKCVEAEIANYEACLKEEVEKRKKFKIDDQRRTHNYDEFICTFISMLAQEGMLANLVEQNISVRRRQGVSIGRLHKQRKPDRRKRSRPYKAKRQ
Outline: as §1

[4] = target: EIF3F (UniProt O00303)
EIF3F, sequence (O00303 whole entry): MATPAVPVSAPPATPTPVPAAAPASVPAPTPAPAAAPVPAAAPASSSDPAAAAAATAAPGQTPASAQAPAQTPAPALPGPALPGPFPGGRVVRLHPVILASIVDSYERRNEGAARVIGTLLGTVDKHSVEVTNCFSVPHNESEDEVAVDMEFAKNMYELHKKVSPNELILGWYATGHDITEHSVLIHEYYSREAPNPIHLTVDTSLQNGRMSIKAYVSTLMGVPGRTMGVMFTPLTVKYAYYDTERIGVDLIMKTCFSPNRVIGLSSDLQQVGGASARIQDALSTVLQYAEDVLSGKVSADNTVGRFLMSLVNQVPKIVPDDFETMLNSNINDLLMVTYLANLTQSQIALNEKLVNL
Outline: as §1

[5] = target: EIF3H (UniProt O15372)
EIF3H, sequence (O15372 whole entry): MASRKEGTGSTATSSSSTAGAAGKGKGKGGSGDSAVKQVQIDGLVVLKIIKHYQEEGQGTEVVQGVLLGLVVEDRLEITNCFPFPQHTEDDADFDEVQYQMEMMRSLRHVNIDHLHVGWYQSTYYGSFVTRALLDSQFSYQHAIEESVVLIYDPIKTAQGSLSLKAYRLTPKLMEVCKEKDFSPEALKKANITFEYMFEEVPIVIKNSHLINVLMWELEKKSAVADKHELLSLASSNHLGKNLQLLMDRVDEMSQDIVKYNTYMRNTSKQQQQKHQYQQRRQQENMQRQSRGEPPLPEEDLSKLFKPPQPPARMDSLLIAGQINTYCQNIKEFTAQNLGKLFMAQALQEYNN
Outline: as §1

[6] = target: T3, FAM105A (UniProt Q9NUU6)
T3 sequence (whole entry): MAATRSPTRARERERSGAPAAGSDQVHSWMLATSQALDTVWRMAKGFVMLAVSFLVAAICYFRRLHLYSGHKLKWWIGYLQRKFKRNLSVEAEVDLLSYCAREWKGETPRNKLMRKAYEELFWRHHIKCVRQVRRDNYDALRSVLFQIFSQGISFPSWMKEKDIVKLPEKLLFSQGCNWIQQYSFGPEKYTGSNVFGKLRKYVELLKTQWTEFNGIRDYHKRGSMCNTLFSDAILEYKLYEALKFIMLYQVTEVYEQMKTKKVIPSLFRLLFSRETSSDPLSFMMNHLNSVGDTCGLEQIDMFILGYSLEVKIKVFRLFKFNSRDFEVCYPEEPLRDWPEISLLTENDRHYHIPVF
Outline: as §1

[7] = target: OTUB1 (UniProt Q96FW1)
OTUB1, sequence (Q96FW1 whole entry): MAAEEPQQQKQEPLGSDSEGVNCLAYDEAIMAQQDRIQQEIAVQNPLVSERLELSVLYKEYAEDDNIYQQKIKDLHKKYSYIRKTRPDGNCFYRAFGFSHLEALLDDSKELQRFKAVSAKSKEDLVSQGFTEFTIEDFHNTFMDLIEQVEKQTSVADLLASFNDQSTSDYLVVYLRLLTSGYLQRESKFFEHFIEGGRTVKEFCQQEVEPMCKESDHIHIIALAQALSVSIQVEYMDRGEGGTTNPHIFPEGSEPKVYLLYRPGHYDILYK
Outline: as §1

[8] = target: T4, OTUD4 (UniProt Q01804)
T4 sequence (whole entry): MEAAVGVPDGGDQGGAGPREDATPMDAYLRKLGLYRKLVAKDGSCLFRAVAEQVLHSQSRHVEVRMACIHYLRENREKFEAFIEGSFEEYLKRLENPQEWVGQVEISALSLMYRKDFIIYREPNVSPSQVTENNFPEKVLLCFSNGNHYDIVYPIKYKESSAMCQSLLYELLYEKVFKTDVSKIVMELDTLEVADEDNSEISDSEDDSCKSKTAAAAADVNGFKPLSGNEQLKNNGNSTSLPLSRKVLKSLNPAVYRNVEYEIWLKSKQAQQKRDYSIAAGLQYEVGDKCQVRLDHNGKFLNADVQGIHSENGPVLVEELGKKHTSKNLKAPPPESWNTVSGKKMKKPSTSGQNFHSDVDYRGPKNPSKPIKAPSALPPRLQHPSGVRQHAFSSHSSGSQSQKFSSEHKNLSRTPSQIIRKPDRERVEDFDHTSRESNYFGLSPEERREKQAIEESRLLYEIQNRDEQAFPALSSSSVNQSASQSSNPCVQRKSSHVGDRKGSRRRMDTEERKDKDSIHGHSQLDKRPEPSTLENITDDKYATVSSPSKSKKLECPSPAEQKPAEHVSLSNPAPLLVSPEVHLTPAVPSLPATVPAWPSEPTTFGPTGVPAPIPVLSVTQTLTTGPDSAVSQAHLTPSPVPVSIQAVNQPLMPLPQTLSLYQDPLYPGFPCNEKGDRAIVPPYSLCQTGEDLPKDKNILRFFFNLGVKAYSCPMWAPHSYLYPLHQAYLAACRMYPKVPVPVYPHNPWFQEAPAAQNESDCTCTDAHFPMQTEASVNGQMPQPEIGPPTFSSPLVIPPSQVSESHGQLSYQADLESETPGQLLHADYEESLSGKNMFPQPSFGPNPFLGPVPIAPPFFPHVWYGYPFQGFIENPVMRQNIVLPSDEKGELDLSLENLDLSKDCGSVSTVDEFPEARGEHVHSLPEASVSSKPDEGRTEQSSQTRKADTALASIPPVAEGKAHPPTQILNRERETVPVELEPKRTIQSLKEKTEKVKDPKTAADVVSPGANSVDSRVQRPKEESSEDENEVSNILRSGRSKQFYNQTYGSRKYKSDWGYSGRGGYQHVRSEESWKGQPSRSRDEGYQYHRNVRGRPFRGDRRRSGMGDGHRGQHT
Outline: as §1

[9] = target: T5, OTUD5 (UniProt Q96G74)
T5 sequence (whole entry): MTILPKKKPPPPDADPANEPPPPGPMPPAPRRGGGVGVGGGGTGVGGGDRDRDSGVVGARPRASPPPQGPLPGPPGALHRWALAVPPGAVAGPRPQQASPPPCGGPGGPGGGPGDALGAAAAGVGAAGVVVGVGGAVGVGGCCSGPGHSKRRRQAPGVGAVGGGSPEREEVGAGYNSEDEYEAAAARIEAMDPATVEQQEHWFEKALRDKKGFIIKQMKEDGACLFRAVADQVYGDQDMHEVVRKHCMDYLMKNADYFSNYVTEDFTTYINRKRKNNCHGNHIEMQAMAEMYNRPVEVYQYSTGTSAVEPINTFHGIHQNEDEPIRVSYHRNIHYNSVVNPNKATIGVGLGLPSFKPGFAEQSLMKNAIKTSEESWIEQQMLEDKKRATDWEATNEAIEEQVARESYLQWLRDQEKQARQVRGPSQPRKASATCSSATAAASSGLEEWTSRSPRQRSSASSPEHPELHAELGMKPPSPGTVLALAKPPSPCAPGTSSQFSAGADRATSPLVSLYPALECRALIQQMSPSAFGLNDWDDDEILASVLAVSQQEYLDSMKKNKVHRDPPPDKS
Outline: as §1

Measured: log2 ratio of Biotin-Ahx-Ub-VS probe labelling

O=C(CCl)N1CCc2[nH]c3ccccc3c2C1
active: [9] -1.55
inactive: [1] -0.37 | [2] -0.343 | [3] -0.875 | [4] -0.00281 | [5] 0.231 | [6] 0.0311 | [7] -0.167 | [8] -0.657
